This note sets out measurements from PubChem BioAssay.

Test [1] relates to Human papillomavirus type 1a protein E7 (residues 44-93). In words: small molecules binding HPV E7 44-93 – biochemical, small-molecule microarray, residues 44-93, 635 nm fluorescence, primary screen (AID 1108).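 Note: E7 fragment applied at 1 µg/mL in TBST for 1 h at 4 C; score combines spot fluorescence with its signal to noise ratio.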 The note with it: fluorescence 635 nm, higher = more signal.
Test [2] can be described thus: hepatitis C replication reporter changes, two-sided – Huh7 cells, luciferase reporter, HCV replication inhibitor project, primary screen (AID 1109).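 Note: huh7 hepatoma cells harbouring a luciferase neomycin HCV replicon reporter; luciferase luminescence as measure of HCV replicon replication; test concentration not given here.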 Conditions: Huh7 HCV replicon luciferase reporter, 48 h; higher = more signal.
The target in test [3] is Left-right determination factor 2 (Homo sapiens) (UniProt O00292). In words: small molecules binding LEFTY2 protein – biochemical, small-molecule microarray, 635 nm fluorescence scan, primary screen (AID 1110). Conditions: higher = more signal.
Chain of Left-right determination factor 2 (Homo sapiens) (O00292 whole entry, looked up): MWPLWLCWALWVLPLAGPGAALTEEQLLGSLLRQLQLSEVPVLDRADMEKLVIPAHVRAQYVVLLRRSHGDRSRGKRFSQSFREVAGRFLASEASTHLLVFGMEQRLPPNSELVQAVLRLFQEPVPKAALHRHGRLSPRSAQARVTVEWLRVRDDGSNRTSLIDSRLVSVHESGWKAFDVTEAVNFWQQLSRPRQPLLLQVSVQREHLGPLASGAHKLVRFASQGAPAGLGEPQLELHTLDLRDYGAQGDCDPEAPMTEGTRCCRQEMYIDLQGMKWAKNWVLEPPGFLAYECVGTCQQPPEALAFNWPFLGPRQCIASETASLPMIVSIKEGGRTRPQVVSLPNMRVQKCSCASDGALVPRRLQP
The target of test [4] is Calmodulin-1 (Homo sapiens) (UniProt P0DP23). The test can be described thus: small molecules binding calmodulin-1 with EGTA – biochemical, small-molecule microarray, Cy5-labelled CALM1, profiling panel (AID 1111).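 Note: labelled calmodulin applied in Tris saline Tween buffer holding calcium plus EGTA and DTT.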 Conditions: Cy5-CALM1 binding fluorescence, higher = more signal.
Test [5] has the same target. The test can be described thus: small molecules binding Ca-loaded calmodulin-1 – biochemical, small-molecule microarray, Cy5-labelled CALM1, plus calcium, artefact control for SMM control-protein annotation, profiling panel (AID 1112).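 Note: score merges spot fluorescence with signal to noise from triplicate slides.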 Conditions: Cy5-CALM1 binding fluorescence, higher = more signal.
The nature of test [6]: probe aWnt5a binding to arrayed compounds – biochemical, biotinylated probe, 635/667 nm fluorescence, primary screen (AID 1113).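 Note: score merges 667 nm fluorescence intensity with signal-to-noise per printed feature.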 The note with it: small-molecule microarray, higher = more signal.
The nature of test [7]: probe aShh binding to arrayed compounds – biochemical, biotinylated probe, 635/667 nm fluorescence, primary screen (AID 1114).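 Note: probe is biotin-labelled aShh protein from a stem cell growth factor screen; measures binding of labelled protein to compounds printed on the slide; score merges feature fluorescence at 667 nm with signal-to-noise.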 Conditions: small-molecule microarray, higher = more signal.
The nature of test [8]: probe aNog binding to arrayed compounds – biochemical, biotinylated probe, 635/667 nm fluorescence, primary screen (AID 1115).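 Note: probe is biotinylated aNog protein used at 0.15 µg/mL for 1 h at 4 C; z-score combines 667 nm fluorescence of each spot with its signal to noise.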 Conditions: small-molecule microarray, higher = more signal.
In test [9] the target is Torsin-1A-interacting protein 1 (Homo sapiens) (UniProt Q5JTV8). The test can be described thus: compound microarray binding of lysate hLAP1 – cell lysate, small-molecule microarray, COS7 lysate, 635/667 nm fluorescence, primary screen (AID 1116). Conditions: 635 nm fluorescence, higher = more signal.
Chain of Torsin-1A-interacting protein 1 (Homo sapiens) (Q5JTV8 whole entry, looked up): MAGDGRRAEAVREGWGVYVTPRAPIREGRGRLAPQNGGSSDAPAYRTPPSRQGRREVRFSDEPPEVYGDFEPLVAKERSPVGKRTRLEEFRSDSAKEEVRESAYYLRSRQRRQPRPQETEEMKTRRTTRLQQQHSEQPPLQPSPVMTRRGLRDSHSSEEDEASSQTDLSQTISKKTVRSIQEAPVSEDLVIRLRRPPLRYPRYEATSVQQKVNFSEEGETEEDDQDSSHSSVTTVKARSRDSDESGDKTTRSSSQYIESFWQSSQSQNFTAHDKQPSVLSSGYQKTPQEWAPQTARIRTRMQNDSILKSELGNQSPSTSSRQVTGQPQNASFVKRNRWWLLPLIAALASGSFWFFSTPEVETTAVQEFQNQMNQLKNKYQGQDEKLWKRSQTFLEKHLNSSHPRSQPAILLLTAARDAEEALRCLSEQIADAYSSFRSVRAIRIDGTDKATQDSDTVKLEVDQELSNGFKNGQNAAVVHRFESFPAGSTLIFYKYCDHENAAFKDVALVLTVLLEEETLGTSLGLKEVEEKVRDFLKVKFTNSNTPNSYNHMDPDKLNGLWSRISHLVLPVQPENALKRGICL
In test [10] the target is Alpha-bungarotoxin (Bungarus multicinctus) (UniProt P60615). In words: compounds binding labelled alpha-BTX control protein – biochemical, small-molecule microarray, Alexa647 label, 635/667 nm fluorescence, artefact control for SMM control protein annotation, profiling panel (AID 1117). The note with it: alpha-BTX-A647 binding fluorescence, higher = more signal.
Chain of Alpha-bungarotoxin (Bungarus multicinctus) (P60615 whole entry, looked up): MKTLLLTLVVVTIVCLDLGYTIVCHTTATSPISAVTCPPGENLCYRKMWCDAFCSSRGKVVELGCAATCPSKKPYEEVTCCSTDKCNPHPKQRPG
Another test concerns the target Albumin (Bos taurus) (UniProt P02769). In words: compounds binding labelled BSA control protein – biochemical, small-molecule microarray, Alexa647 label, 635/667 nm fluorescence, artefact control for SMM control protein annotation, profiling panel (AID 1118).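 Note: score merges 667 nm emission intensity and signal-to-noise per printed compound spot.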 Conditions: BSA-A647 binding, fluorescence 635 nm, higher = more signal.
Test [11] is described as follows: probe aXIP binding to arrayed compounds – biochemical, NeuroSMM set, 635/667 nm fluorescence, primary screen (AID 1119).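 Note: probe is the protein aXip251-270 applied at 1 µg/mL to compound-printed slides; binding of probe to printed compounds measured as 667 nm fluorescence plus signal to noise.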 Conditions: small-molecule microarray, higher = more signal, called active from +8 up or from −8 down.
A short description of test [12]: probe aNOTCH3 binding on compound microarray – biochemical, small-molecule microarray, 635/667 nm fluorescence, primary screen (AID 1120).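 Note: probe is a biotin-tagged antibody raised against NOTCH3 rather than NOTCH3 protein; score merges spot fluorescence near 667 nm with spot signal to noise.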 The note with it: higher = more signal.
The nature of test [13]: probe aNOTCH2 binding on compound microarray – biochemical, small-molecule microarray, 635/667 nm fluorescence, primary screen (AID 1121).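 Note: score merges feature fluorescence read at 667 nm with its signal to noise.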 The note with it: higher = more signal.
In test [14] the target is Carbonic anhydrase 2 (Homo sapiens) (UniProt P00918). The test can be described thus: compounds binding carbonic anhydrase 2 – biochemical, small-molecule microarray, Alexa647-labelled CAII, profiling panel (AID 1122). The note with it: CAII-A647 binding fluorescence, higher = more signal.
Test [15] is described as follows: COS7 lysate on small-molecule microarray, probe aHis, 635 nm (AID 1123).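 Note: z-score combines 667nm fluorescence intensity with signal-to-noise per printed compound spot.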 Conditions: COS7 cell lysate, fluorescence, higher = more signal.
A short description of test [16]: probe aLAP1 signal on lysate-treated microarray – cell lysate, small-molecule microarray, COS7 lysate, primary screen (AID 1124).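 Note: lysate comes from COS7 cells expressing LAP1 and is applied at 0.3 µg/mL; score merges spot fluorescence near 667 nm with signal-to-noise over triplicate slides.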 The note with it: probe aLAP1, fluorescence, higher = more signal.
The subject of another test is Sam68 (KHDRBS1). The test can be described thus: compounds binding KHDRBS1 protein – biochemical, small-molecule microarray, 635 nm fluorescence, primary screen (AID 1125).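 Note: score merges 667 nm channel intensity with signal to noise over triplicate slides.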 Conditions: higher = more signal.
The test system of test [17] is Chordin-like protein 2 (CHRDL2). In words: compounds binding chordin-like 2 – biochemical, small-molecule microarray, 635 nm fluorescence, primary screen (AID 1126).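 Note: printed compound slides probed with Chrdl2 protein at 4 µg/mL for 1 h at 4 C; score merges 667 nm emission intensity with signal to noise over three replicate slides.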 The note with it: fluorescence 635 nm, higher = more signal.
In test [18] the target is Concanavalin-A (Canavalia ensiformis) (UniProt P02866). The test can be described thus: compounds binding concanavalin A lectin – biochemical, small-molecule microarray, Alexa647 label, 635 nm, artefact control for SMM control protein annotation, primary screen (AID 1127).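 Note: z combines 667 nm emission intensity with signal-to-noise across three replicate slides.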 Conditions: ConA-A647 binding fluorescence, higher = more signal.
Chain of Concanavalin-A (Canavalia ensiformis) (P02866 whole entry, looked up): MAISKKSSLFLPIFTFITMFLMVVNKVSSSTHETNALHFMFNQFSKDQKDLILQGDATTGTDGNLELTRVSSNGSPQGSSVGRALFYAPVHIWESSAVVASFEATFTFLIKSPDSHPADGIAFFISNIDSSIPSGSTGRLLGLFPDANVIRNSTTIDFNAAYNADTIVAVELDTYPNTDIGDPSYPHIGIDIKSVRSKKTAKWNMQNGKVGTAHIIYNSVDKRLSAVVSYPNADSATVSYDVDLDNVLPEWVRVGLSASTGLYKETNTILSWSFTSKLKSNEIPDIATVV

The source made the active and inactive calls.

Chain of Albumin (Bos taurus) (P02769 whole entry, looked up): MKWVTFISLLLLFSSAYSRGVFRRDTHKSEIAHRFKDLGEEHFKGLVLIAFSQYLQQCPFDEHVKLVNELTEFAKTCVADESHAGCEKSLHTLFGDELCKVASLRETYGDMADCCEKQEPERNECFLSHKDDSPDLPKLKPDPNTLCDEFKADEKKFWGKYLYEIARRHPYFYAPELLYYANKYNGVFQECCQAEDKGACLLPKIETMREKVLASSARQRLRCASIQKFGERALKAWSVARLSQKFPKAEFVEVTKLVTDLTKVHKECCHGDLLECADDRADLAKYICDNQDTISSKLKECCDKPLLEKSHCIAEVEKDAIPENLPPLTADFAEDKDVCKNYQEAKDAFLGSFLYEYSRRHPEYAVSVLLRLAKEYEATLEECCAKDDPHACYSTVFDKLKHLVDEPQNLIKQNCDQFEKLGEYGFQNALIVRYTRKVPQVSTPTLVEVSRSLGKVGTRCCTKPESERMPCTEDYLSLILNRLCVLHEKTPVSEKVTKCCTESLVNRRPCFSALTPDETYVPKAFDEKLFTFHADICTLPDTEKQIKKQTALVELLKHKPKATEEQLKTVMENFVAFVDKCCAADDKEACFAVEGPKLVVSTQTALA

Consider `O=C1C2C=CC(C(O)c3c(F)cccc3Cl)N(Nc3ccccc3F)C2C(=O)N1c1ccccc1` (stereo not given), for which the composite z-score is 1.43 in [1]; -0.165 in test [3]; 1.24 in test [4]; 0.265 in [5]; 0.0136 in test [6]; 0.701 in test [7]. Also, the composite z-score in test [8] is 0.933; in test [9], 1.43; in test [10], 0.543; with Albumin (Bos taurus), 0.913; in [12], 0.185; in [13], -0.0216. In addition, the composite z-score was 0.691 in test [14]; 1.67 in test [15]; 0.497 in test [16]; 1.21 in the test on Sam68 (KHDRBS1); -0.534 in [17]; 0.972 in test [18]. Moreover, the z-score in test [2] is -0.665. Moreover, the composite Z-score in test [11] was -0.145 (inactive).
As for `COC(=O)[C@@]1(Cc2ccc(OC)cc2)[C@H]2c3cc(C(=O)N(C)C)n(Cc4ccc(C(F)(F)F)nc4)c3C[C@H]2CN1C(=O)c1ccccc1`, the composite z-score in test [1] was 0.714; in [3], -0.0595; in test [4], 0.705; in test [5], 0.199; in test [6], 0.17; in test [7], 0.413. The composite z-score in test [8] was 0.18; in [9], 1; in [10], -0.173; in the test with Albumin (Bos taurus), 0.92; in test [12], 0.17; in test [13], 0.183. The composite z-score was 0.752 in test [14]; 2.11 in [15]; 0.017 in test [16]; -0.354 in the test with Sam68 (KHDRBS1); 0.181 in test [17]; -0.0962 in [18]. For the same compound, the z-score in test [2] was -0.657. For the same compound, in test [11], the composite Z-score was 3.72 (inactive).
For `CCOC(=O)C1=CC[C@@H](c2ccccc2)N(S(=O)(=O)c2ccc(C)cc2)[C@H]1c1ccc(CC)cc1`, the composite z-score was 1.4 in test [1]; 0.353 in test [3]; 1.21 in test [4]; 0.511 in test [5]; -0.0384 in test [6]; -0.264 in test [7]. For the same compound, the composite z-score in [8] is 0.733; in test [9] it was 0.331; in test [10], 0.569; with Albumin (Bos taurus) it was 0.847; in test [12], 0.0749; in test [13] it was -0.0371. For the same compound, the composite z-score in test [14] is 0.571; in test [15] it was 1.52; in [16], 0.662; in the test with Sam68 (KHDRBS1) it was 1.1; in [17], -0.0671; in test [18] it was 1.11. The z-score in test [2] is -1.8. Further, in [11], the composite Z-score was -0.579 (inactive).
`COC(=O)c1c(CC[C@@H](CO)NC(=O)N[C@@H](Cc2ccccc2)Cn2cc(-c3ccccn3)nn2)oc(C(=O)N2CCOCC2)c1C(=O)OC`: the composite z-score was -0.593 in test [1]; 0.0348 in test [3]; -0.194 in test [4]; 0.0715 in [5]; -0.204 in test [6]; 0.0796 in test [7]. Further, the composite z-score was 0.151 in test [8]; 0.167 in test [9]; 0.0762 in [10]; 0.15 with Albumin (Bos taurus); 0.0562 in test [12]; -0.0928 in test [13]. In addition, the composite z-score in test [14] was 0.696; in test [15] it was 0.0795; in [16], -0.425; in the test with Sam68 (KHDRBS1) it was -0.23; in test [17] it was -0.488; in [18], -0.376. Moreover, the z-score in [2] came out at 0.209. Also, the composite Z-score in [11] was 0.255 (inactive).
Turning to `CN(C)C(=O)[C@]1(Cc2ccccc2)N=C(c2ccc(OCCCO)cc2)O[C@@H]1c1ccccc1N=[N+]=[N-]`, the composite z-score in test [1] was determined as 1.4; in test [3], 0.357; in test [4], 1.63; in [5], 0.393; in [6], 0.0926; in test [7], 0.398. For the same compound, the composite z-score is -0.0332 in [8]; 2.01 in test [9]; 1.37 in [10]; 0.784 with Albumin (Bos taurus); 0.23 in test [12]; -0.0145 in test [13]. In addition, the composite z-score in test [14] is 0.782; in test [15], 2.12; in [16], 0.764; with Sam68 (KHDRBS1) it was 1.32; in test [17], -0.199; in test [18] it was 1.1. The z-score in test [2] was -2.58. The composite Z-score in test [11] was 0.431 (inactive).
For the compound `CCCCCN1CC=CC23O[C@@H]4C=CCOC(=O)[C@@H]4[C@H]2C(=O)N(C(C)CO)[C@@H]3C1=O` (stereo not given in full), the composite z-score in [1] is -0.967; in test [3], -1.39; in test [4], -0.0225; in test [5], -0.0583; in test [6], -0.176; in test [7] it was -0.0146. The composite z-score is 1.04 in [8]; -0.901 in [9]; -0.394 in [10]; 0.755 in the test with Albumin (Bos taurus); -0.403 in test [12]; -0.12 in [13]. The composite z-score in [14] was 0.863; in [15], -0.284; in test [16], -0.0739; in the test on Sam68 (KHDRBS1) it was -1.22; in test [17], -0.811; in test [18], -0.54. In addition, in test [2], the z-score turned out to be 1.01. Besides, in test [11], the composite Z-score is -0.294 (inactive).
